L3MBTL1 inh = qHTS Assay for the Inhibitors of L3MBTL1; actives 0.66% (n = 230,000); AlphaScreen L3MBTL1–H3K9me1 peptide binding; Potency, µM (highest dose often 57.1 µM), most hits filed as inhibitors; Lethal(3)malignant brain tumor-like protein 1 (Homo sapiens), Q9Y468; note: nearly all actives have a fitted effect of over 60% in size
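AlphaScreen proximity signal between nickel-chelate acceptor and streptavidin donor beads (final 10 ug/mL) reports binding of 50 nM L3MBTL1 to 75 nM biotin-H3 K9me1 peptide; complex incubated with compounds 30 min at room temperature; cefsulodin titration as control.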
RECQ1 helicase = qHTS Assay for Inhibitors of RecQ-Like Dna Helicase 1 (RECQ1) | RECQ1 DNA unwinding, red fluorescence kinetic read | Potency, µM (highest dose often 57.3 µM), most hits filed as inhibitors | actives 0.54% (n = 240,000); note: nearly all actives have a fitted effect of over 30% in size
Target sequence (P46063 whole entry, looked up): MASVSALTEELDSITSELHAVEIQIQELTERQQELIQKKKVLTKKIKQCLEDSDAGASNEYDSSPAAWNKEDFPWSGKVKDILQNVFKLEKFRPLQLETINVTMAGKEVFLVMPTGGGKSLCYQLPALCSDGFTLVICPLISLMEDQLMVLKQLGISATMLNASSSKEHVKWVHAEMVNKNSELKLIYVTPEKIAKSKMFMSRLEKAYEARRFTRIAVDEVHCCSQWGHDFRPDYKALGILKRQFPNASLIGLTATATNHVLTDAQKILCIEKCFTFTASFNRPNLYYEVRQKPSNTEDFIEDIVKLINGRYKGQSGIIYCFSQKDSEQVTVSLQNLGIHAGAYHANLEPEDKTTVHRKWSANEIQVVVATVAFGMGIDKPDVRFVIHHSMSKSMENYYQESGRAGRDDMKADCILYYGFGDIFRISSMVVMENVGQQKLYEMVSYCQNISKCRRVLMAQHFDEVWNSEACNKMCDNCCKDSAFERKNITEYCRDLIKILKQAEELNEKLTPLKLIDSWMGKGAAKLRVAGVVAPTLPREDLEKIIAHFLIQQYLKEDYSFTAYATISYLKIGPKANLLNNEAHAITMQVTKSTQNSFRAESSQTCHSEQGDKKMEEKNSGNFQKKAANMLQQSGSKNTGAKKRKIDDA
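RECQ1T1 50 nM; forked duplex (20 bp + 30-nt ss tails) 200 nM, ATP 2 mM final; pH 8.0, 2 mM MgCl2, 2.5 ug/ml poly(dI-dC); 15 min compound preincubation; discontinuous kinetic read over 2 h at RT.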
APE1 inh-1 = qHTS Assay for Inhibitors of the Human Apurinic/apyrimidinic Endonuclease 1 (APE1). DNA repair nuclease/redox regulator APEX1 (Homo sapiens), P27695. recombinant APE1, TAMRA/BHQ-2 abasic DNA cleavage fluorescence. Potency, µM (highest dose often 65.8 µM), usual class: inhibitors. actives 0.35% (n = 350,000). AID 2517, 2012; note: nearly all actives have a fitted effect of over 55% in size
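Endonuclease cleavage of a quenched abasic-site DNA duplex (50 nM) by APE1 (0.75 nM) was tracked by TAMRA dequenching. Compounds were preincubated with enzyme 15 min at room temperature; data normalized to buffer-only and DMSO wells plus NSC13755 control.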
WRN inhibitor = qHTS for Inhibitors of WRN Helicase; WRN helicase unwinding, fluorescent forked duplex, kinetic; Bifunctional 3'-5' exonuclease/ATP-dependent helicase WRN (Homo sapiens), Q14191; actives 0.46% (n = 360,000); Potency, µM (top dose mostly 114 µM), hits mostly inhibitors; AID 651768, 2012; note: nearly all actives have a fitted effect of over 55% in size
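Screening of the MLSMR collection measured strand separation of a quenched forked DNA duplex (100 nM) by 20 nM WRN with 2 mM ATP, all final. Compounds were preincubated with enzyme 15 min at room temperature.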
BLM helicase inh = qHTS Assay for Inhibitors of Bloom's syndrome helicase (BLM); RecQ-like DNA helicase BLM (Homo sapiens), P54132; recombinant BLM DNA unwinding, fluorescence dequenching; Potency, µM (highest dose often 56.1 µM), actives largely listed as inhibitors; actives 0.2% (n = 350,000); note: nearly all actives have a fitted effect of over 35% in size
DNA dye displace = Counterscreen for APE1 Inhibitors: Fluorescent Dye Displacement Assay. DNA fluorescent dye displacement counterscreen, fluorescence. shares compounds with APE1 inh-1. actives 7% (n = 480). Potency, µM (titrated, usually from 28.5 µM), actives largely listed as inhibitors. AID 2564, 2010;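 note: loss of thiazole orange fluorescence as the dye is displaced from duplex DNA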
EndoIV counter = Counterscreen for APE1 Inhibitors: qHTS Assay for Inhibitors of Endonuclease IV | E. coli Endo IV, fluorogenic AP-site DNA cleavage | actives 4% (n = 560) | Potency, µM (top dose mostly 27.1 µM), most hits filed as inhibitors | shares compounds with APE1 inh-1 | AID 2565, 2010
APE1 inh-2 = Confirmation qHTS Assay for Inhibitors of the Human Apurinic/apyrimidinic Endonuclease 1 (APE1); purified APE1, fluorogenic abasic-site DNA cleavage; Potency, µM (doses to about 57.1 µM), actives largely listed as inhibitors; shares compounds with APE1 inh-1; actives 44% (n = 750); AID 2572, 2010; note: nearly all actives have a fitted effect of over 30% in size
APE1 FP inh = qHTS FP-Based Assay for Inhibitors of the Human Apurinic/apyrimidinic Endonuclease 1 (APE1); shares compounds with APE1 inh-1; actives 7% (n = 480); Potency, µM (doses to about 28.5 µM), most hits filed as inhibitors; APE1 binding to TAMRA-labelled double-stranded DNA, fluorescence polarization displacement; AID 2573, 2010
Of the large screens only hits and unclear results are named; the others gave an inactive call (follow-up assays come after a bar, where shown). Only some compounds are listed: those with a hit (about 0.92% of all), similar ones and a draw of the others. Calls come from the whole dose curve; as a rule, active = well fitted curve in the direction sought with a large enough effect; inconclusive = small, poorly fitted or top-dose-only effect, or another doubt; inactive = no such curve, though single readings can be large; an effect the other way counts as inactive or inconclusive.

C=C(Cl)COc1ccc2c(CCC)cc(=O)oc2c1	none (no result: L3MBTL1 inh) | APE1 inh-2 inactive
CC(=O)Oc1ccc(C(=O)Nc2cccc(C(=O)NC(C)(C)C)c2)cc1	none (no result: L3MBTL1 inh)
O=C1CNC(=O)/C1=C/c1ccc(O)cc1	APE1 inh-1 0.89µM | DNA dye displace inactive | EndoIV counter inactive | APE1 inh-2 inconclusive | APE1 FP inh inactive
C[Se]CC[C@H](N)C(=O)O	none (no result: L3MBTL1 inh, RECQ1 helicase, APE1 inh-1, WRN inhibitor)
C=C(C)C(=O)OCCOCC	none (no result: L3MBTL1 inh, WRN inhibitor)
N=C1C(c2nc3ccccc3s2)=C(O)CN1NC(=O)c1c[nH]c2ccccc12	APE1 inh-1 inconclusive | DNA dye displace inactive | EndoIV counter inactive | APE1 inh-2 inconclusive | APE1 FP inh inactive
COc1ccc(NC(=O)CN(C)C(=O)c2cccc(Oc3ccccc3)c2)cc1	none (no result: RECQ1 helicase, BLM helicase inh)
COc1ccc(Br)cc1CNCc1c(C(=O)O)c(C)n(Cc2ccccc2C)c1C	none (no result: L3MBTL1 inh, RECQ1 helicase, APE1 inh-1, WRN inhibitor)
Oc1ccccc1Oc1c(F)c(F)nc(N2CCCC2)c1F	APE1 inh-1 inconclusive | DNA dye displace inactive | EndoIV counter inactive | APE1 inh-2 inconclusive | APE1 FP inh inactive
COc1ccc(C(=O)Nc2sc3c(c2C(N)=O)CCCC3)cc1OC	RECQ1 helicase inconclusive (no result: L3MBTL1 inh, WRN inhibitor)
O=c1ccsc2ccccc12	none (no result: L3MBTL1 inh, RECQ1 helicase, APE1 inh-1, BLM helicase inh)
COC(=O)c1ccccc1NC(=O)COC(=O)/C=C/c1ccco1	APE1 inh-1 inconclusive | DNA dye displace inactive | EndoIV counter inactive | APE1 inh-2 inconclusive | APE1 FP inh inactive
COc1cccc(/C=N/Nc2ccc(S(=O)(=O)O)cc2)c1O	APE1 inh-1 25µM | DNA dye displace inconclusive | EndoIV counter inactive | APE1 inh-2 inconclusive | APE1 FP inh inactive
O=C(CO)[C@@H](O)[C@H](O)[C@@H](O)CO	none (no result: L3MBTL1 inh, RECQ1 helicase, WRN inhibitor, BLM helicase inh)
Cc1cc[n+](-c2[nH]c(=O)sc2/C=N/N=C(\[O-])c2ccccc2)cc1	L3MBTL1 inh inconclusive, WRN inhibitor inconclusive | APE1 inh-2 40µM
NS(=O)(=O)c1ccc(N=Nc2ccc(=O)[nH]c2O)cc1	L3MBTL1 inh inconclusive, APE1 inh-1 16µM, WRN inhibitor 50µM | APE1 inh-2 inconclusive
Cc1cc[n+](-c2[nH]c(=O)sc2/C=N/N=C(\[O-])c2ccccc2)cc1C	RECQ1 helicase 28µM, APE1 inh-1 18µM | DNA dye displace inactive | EndoIV counter inactive | APE1 inh-2 inconclusive | APE1 FP inh inactive
Brc1ccc([C@H]2CN3CCSC3=N2)cc1	none (no result: L3MBTL1 inh, BLM helicase inh) | EndoIV counter inactive | APE1 inh-2 inactive
Cc1cc2ccccc2cc1CN1CCOCC1	none

Bioassay records deposited in PubChem BioAssay by National Center for Advancing Translational Sciences (NCATS).
